This note sets out measurements from PubChem BioAssay (Tox21).

Structures are written as SMILES. Active and inactive are the calls of the source. Entries that show only a call come without a potency. Calls follow the shape of the dose curve; as a rule, active = well fitted activation curve with a large enough effect in the repeat runs; inconclusive = weak or mixed curves; inactive = flat fitted curve, though single readings scatter.
Potency is read from the fitted curve at half-maximal effect.

The test is described as follows: A CellTox Green Cytotoxicity Assay to monitor cytotoxicity in HepG2 cells - 0 hour (AID 1224882). Also: nearly all actives have a fitted effect of over 35% in size. Particulars: CellTox Green fluorescence; series mostly up to 76.8 µM. The source says:
National Center for Advancing Translational Sciences [NCATS]
NIH Chemical Genomics Center [NCGC]
U.S. Environmental Protection Agency [EPA]
National Institutes of Environmental Health Sciences [NIEHS]
National Toxicology Program [NTP]
Cell-based models are critical for drug discovery. Determining the natural cytotoxic effects resulting from test compounds is an essential research activity. A CellTox Green Cytotoxicity Assay to monitor cytotoxicity in real time of continues cell culture during 40 hours of the compound treatment was used to screen Tox21 10K library compounds in HepG2 cells. CellTox Green Cytotoxicity Assay is a nonlytic, homogeneous, biofluorescent method to measure cytotoxicity in cell culture after experimental manipulation. The assay system uses a proprietary asymmetric cyanine dye that is excluded from viable cells but preferentially stains the dead cell's DNA. […] Viable cells produce no appreciable increases in fluorescence. Therefore, the fluorescence signal produced by the binding interaction with dead cell DNA is proportional to cytotoxicity.
The mixture of HepG2 cell suspension and reagents were dispensed at 600cells/6 ul/well in 1536-well tissue culture treated black solid bottom plates using a Multidrop dispenser. After the assay plates were incubated at a 37 C/5% CO2 incubator for 5 hours, 23 nL of compounds dissolved in DMSO, positive and negative controls was transferred to the assay plate by a pintool work station. The plates were incubated at 37 C for 40 hours. The fluorescence intensity were measured at 0h, 8h, 16h, 24h, 32h and 40h time points using ViewLux plate reader during compound treatment.
For `Cc1ccc(Cl)c(Nc2ccccc2C(=O)O)c1Cl`, the Potency entry is “inactive”.

`C[C@H]1c2cccc(O)c2C(O)=C2C(=O)[C@]3(O)C(O)=C(C(N)=O)C(=O)[C@@H](N(C)C)[C@@H]3[C@@H](O)[C@@H]21`: the Potency entry was “inactive”.

As to `CCOC(=O)c1ccc(OCCN2C[C@H](O)[C@@H](O)[C@H](O)[C@H]2CO)cc1`, the Potency entry was “inactive”.

`CCCCCCCC/C=C\CCCCCCCCCCCC(=O)O`: the Potency entry was “inactive”.

Turning to `NNC(=O)CP(=O)(c1ccccc1)c1ccccc1`, the Potency entry is “inactive”.

Regarding `COc1cc(N)c(Cl)cc1C(=O)NC1CCN(CCCOc2ccc(F)cc2)CC1OC` (stereo not given), the Potency result is “inactive”.

For the compound `CC(C)c1nc(CN(C)C(=O)N[C@H](C(=O)N[C@@H](Cc2ccccc2)C[C@H](O)[C@H](Cc2ccccc2)NC(=O)OCc2cncs2)C(C)C)cs1`, the Potency entry was “inactive”.

For the compound `CCOC(C)=O`, the Potency entry was “inactive”.

With `CCc1ccccc1`, the Potency result is “inactive”.

Turning to `COc1cc(C(=O)NCCCCCC(=O)O)cc(OC)c1OC`, the Potency entry was “inactive”.

For `c1csc(SSc2cccs2)c1`, the Potency result is “inactive”.

As to `CCOC(=O)/C=C/C(=O)OCC`, the Potency result was “inactive”.

Regarding `CCCCOc1ccc(OCCCN2CCOCC2)cc1`, the Potency result is “inactive”.

`O=C(O)c1ccc(OCCCOc2ccc(C(=O)O)cc2)cc1`: the Potency entry is “inactive”.

`CC(=O)OCC(=O)NCCCOc1cccc(CN2CCCCC2)c1`: the Potency entry is “inactive”.

In the case of `CC(C)C(O)(c1ccc(OC(F)(F)F)cc1)c1cncnc1` (stereo not given), the Potency entry is “inactive”.

For the compound `CCOC(=O)c1ccc(I)cc1`, the Potency entry is “inactive”.

Take `Clc1ccc(Nc2nnc(Cc3ccncc3)c3ccccc23)cc1`: the Potency result is “inactive”.

As to `Cc1cc2c(OCC(CNC(C)(C)C)OC(=O)c3ccccc3)cccc2[nH]1` (stereo not given), the Potency result was “inactive”.

For the compound `CCC(C)(C)OC`, the Potency entry was “inactive”.

Turning to `OC1(c2ccccc2)CCNCC1`, the Potency entry is “inactive”.

`Nc1cccc2c1CN(C1CCC(=O)NC1=O)C2=O` (stereo not given): the Potency result is “inactive”.

`CC(C)=CCC/C(C)=C/CC/C(C)=C/CCC(=O)OC/C=C(\C)CCC=C(C)C`: the Potency result is “inactive”.

`CN1C(=O)c2ccccc2C1=O`: the Potency result is “inactive”.

Take `CC/C=C1/OC(=O)c2ccccc21`: the Potency result is “inactive”.

On to `CCC(C)COC(=O)CC(C)C` (stereo not given), for which the Potency entry is “inactive”.

As for `O=c1cc(-c2ccccc2)oc2cc(O)cc(O)c12`, the Potency result was “inactive”.

`CCOC(=O)c1ccccc1C(=C1C=C(Br)C(=O)C(Br)=C1)c1cc(Br)c(O)c(Br)c1`: the Potency entry was “inactive”.

`O=C(Nc1cccc2c(=O)cc(-c3nn[nH]n3)oc12)c1ccc(OCCCCc2ccccc2)cc1`: the Potency is 26.8 µM (active).

With `c1ccc2sc(SN(C3CCCCC3)C3CCCCC3)nc2c1`, the Potency result was “inactive”.

Regarding `O=c1c(O)c(-c2ccc(O)cc2)oc2cc(O)cc(O)c12`, the Potency entry was “inactive”.

Consider `C1C[C@@H]2[C@H]3CC[C@H](C3)[C@@H]2C1`, for which the Potency result is “inactive”.

On to `Nc1ccc(N=Nc2ccccc2)c(N)c1`, for which the Potency result is “inactive”.

For the compound `C=CC(=O)OCC1CC2CC1C1CCC(COC(=O)C=C)C21` (stereo not given), the Potency result is “inactive”.

For `CCCCCCCCN`, the Potency result is “inactive”.

`CC(C)=CC(=O)C=C(C)C`: the Potency entry was “inactive”.

For the compound `N#[N+]c1ccc2c(S(=O)(=O)[O-])cccc2c1O`, the Potency entry is “inactive”.

On to `CN1C(=O)OC(C)(C)C1=O`, for which the Potency result was “inactive”.

`CC1=C(Br)C(=O)C(Br)=C/C1=C(/c1ccccc1S(=O)(=O)O)c1cc(Br)c(O)c(Br)c1C`: the Potency entry is “inactive”.

In the case of `COC(=O)[C@H]1[C@H]2C[C@@H]3c4[nH]c5cc(OC)ccc5c4CCN3C[C@H]2C[C@@H](OC(=O)/C=C/c2ccc(O)c(OC)c2)[C@@H]1OC`, the Potency is 26.8 µM (active).
